Legend:
[1] = biological target: T1, Inhibitor of nuclear factor kappa-B kinase subunit epsilon (Homo sapiens) (UniProt Q14164); conditions: at 1 µM;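 note: reported values are averaged percent inhibition figures against human IKKε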
T1 sequence (whole entry): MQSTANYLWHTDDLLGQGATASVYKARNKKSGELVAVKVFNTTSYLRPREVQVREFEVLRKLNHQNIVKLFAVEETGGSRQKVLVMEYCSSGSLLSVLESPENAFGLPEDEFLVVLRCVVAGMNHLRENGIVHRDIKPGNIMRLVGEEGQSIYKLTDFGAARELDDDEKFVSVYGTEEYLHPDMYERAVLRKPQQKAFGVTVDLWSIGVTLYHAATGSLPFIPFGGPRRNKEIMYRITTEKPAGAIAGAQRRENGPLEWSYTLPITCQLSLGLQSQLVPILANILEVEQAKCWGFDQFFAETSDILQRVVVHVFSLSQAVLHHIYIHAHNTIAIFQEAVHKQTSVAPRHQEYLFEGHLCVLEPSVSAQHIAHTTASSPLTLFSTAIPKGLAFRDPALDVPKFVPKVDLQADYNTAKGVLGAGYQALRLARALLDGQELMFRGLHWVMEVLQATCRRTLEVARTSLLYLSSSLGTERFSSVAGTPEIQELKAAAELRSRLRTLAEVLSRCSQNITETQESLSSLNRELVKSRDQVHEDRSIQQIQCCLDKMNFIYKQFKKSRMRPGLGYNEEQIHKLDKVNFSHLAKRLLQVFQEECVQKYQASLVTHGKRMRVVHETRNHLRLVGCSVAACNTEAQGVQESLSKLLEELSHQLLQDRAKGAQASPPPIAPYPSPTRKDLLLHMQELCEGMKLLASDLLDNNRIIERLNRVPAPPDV

[2] = biological target: T2, Serine/threonine-protein kinase Nek1 (Homo sapiens) (UniProt Q96PY6); conditions: at 0.1 µM
T2 sequence (whole entry): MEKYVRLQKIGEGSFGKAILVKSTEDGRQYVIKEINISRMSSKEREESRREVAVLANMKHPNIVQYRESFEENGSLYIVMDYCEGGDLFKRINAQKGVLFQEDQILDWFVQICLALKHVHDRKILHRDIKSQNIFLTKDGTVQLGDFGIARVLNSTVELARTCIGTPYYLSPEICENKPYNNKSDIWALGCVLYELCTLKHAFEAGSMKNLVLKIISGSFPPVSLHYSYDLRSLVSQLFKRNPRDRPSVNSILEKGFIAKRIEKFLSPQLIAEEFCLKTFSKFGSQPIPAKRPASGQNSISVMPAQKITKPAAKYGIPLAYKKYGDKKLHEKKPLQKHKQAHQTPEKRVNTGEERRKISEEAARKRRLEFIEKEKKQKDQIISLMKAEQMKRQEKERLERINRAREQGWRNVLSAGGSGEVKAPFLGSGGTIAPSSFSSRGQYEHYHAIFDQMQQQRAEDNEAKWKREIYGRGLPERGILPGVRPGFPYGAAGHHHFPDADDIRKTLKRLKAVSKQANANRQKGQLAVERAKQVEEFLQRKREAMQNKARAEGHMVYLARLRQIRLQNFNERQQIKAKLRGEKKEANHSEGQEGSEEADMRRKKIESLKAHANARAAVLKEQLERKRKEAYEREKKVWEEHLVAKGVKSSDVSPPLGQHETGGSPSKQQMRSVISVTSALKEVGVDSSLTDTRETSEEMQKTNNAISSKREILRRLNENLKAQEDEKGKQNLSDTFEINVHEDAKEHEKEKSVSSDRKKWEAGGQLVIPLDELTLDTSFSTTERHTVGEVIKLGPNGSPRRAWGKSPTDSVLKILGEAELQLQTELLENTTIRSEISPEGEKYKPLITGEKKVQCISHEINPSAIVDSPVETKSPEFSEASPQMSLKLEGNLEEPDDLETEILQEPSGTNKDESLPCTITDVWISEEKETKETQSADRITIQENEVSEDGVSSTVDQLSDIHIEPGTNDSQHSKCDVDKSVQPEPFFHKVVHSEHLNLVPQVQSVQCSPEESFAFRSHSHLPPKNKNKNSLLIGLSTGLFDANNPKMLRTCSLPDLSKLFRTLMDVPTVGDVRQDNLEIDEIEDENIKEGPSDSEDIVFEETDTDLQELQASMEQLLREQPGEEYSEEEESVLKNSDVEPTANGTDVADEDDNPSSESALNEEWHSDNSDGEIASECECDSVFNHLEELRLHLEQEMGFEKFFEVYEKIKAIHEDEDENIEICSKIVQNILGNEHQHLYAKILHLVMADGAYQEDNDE

[3] = biological target: T2, Serine/threonine-protein kinase Nek1 (Homo sapiens); conditions: at 1 µM
[4] = biological target: T3, Serine/threonine-protein kinase Nek2 (Homo sapiens) (UniProt P51955); conditions: at 0.1 µM
T3 sequence (whole entry): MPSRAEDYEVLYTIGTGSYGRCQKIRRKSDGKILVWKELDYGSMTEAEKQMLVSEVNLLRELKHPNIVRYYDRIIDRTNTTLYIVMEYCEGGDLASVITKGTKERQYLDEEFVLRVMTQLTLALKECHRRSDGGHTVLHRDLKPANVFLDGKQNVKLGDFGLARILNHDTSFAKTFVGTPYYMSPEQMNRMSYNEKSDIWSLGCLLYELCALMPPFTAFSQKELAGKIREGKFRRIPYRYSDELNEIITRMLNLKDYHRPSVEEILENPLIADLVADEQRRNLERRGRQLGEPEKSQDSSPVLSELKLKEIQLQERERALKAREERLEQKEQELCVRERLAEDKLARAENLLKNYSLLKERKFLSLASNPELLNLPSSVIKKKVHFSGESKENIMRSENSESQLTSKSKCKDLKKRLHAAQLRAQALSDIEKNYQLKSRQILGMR

[5] = biological target: T3, Serine/threonine-protein kinase Nek2 (Homo sapiens); conditions: at 1 µM
[6] = biological target: Serine/threonine-protein kinase Nek6 (Homo sapiens) (UniProt Q9HC98); conditions: at 0.1 µM
[7] = biological target: Serine/threonine-protein kinase Nek6 (Homo sapiens) (UniProt Q9HC98); conditions: at 1 µM
[8] = biological target: Serine/threonine-protein kinase Nek7 (Homo sapiens) (UniProt Q8TDX7); conditions: at 0.1 µM
[9] = biological target: Serine/threonine-protein kinase Nek7 (Homo sapiens) (UniProt Q8TDX7); conditions: at 1 µM
[10] = biological target: T4, Serine/threonine-protein kinase Nek9 (Homo sapiens) (UniProt Q8TD19); conditions: at 0.1 µM
T4 sequence (whole entry): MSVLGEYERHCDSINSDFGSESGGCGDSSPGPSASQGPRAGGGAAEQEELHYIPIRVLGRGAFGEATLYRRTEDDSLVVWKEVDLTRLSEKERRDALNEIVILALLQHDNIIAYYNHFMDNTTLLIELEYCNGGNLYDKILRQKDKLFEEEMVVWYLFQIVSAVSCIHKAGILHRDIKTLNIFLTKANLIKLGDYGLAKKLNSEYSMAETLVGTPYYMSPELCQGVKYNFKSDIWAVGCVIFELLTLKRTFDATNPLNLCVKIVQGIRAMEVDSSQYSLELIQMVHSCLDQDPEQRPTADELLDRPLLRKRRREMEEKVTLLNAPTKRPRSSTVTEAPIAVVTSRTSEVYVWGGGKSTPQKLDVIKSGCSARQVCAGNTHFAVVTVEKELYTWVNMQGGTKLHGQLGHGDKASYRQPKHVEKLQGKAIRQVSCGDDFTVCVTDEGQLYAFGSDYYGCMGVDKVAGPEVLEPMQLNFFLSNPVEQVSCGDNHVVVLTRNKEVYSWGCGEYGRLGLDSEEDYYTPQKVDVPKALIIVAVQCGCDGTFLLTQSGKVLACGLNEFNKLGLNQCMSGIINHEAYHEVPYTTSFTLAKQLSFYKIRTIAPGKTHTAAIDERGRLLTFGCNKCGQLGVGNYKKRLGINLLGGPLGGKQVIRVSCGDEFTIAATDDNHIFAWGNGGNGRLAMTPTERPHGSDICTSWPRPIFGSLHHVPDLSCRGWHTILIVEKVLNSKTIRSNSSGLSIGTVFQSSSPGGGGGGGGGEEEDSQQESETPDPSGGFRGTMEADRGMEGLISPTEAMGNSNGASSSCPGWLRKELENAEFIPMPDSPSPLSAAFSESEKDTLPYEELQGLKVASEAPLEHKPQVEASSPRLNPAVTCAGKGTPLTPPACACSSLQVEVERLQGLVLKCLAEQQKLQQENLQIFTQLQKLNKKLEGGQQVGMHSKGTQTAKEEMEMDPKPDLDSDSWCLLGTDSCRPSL

[11] = biological target: T4, Serine/threonine-protein kinase Nek9 (Homo sapiens); conditions: at 1 µM
[12] = biological target: Serine/threonine-protein kinase PLK1 (Homo sapiens) (UniProt P53350); conditions: at 0.1 µM
[13] = biological target: Serine/threonine-protein kinase PLK1 (Homo sapiens) (UniProt P53350); conditions: at 1 µM
[14] = biological target: T5, Dual specificity protein kinase TTK (Homo sapiens) (UniProt P33981); conditions: at 0.1 µM
T5 sequence (whole entry): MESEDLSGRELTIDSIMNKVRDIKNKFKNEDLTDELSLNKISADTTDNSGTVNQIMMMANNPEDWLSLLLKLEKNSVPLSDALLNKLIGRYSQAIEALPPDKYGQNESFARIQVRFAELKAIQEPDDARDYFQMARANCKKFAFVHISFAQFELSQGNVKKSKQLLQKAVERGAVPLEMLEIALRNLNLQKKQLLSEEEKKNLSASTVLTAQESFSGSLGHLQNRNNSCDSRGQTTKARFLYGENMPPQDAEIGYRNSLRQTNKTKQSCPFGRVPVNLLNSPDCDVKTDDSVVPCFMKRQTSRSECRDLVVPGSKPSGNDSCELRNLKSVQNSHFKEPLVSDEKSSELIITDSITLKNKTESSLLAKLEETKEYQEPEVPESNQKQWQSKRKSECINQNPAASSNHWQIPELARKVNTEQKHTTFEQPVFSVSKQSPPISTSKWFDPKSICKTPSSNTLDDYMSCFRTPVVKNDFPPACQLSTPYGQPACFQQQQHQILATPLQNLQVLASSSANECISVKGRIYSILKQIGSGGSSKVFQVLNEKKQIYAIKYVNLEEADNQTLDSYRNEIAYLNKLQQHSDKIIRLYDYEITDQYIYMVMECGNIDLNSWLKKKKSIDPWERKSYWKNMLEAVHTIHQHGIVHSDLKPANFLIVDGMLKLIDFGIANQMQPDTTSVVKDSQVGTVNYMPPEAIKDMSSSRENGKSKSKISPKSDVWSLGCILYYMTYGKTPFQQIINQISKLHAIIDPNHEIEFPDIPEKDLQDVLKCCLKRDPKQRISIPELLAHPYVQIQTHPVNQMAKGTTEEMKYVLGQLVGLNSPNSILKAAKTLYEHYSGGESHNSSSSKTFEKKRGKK

[15] = tested on: T6, Receptor-type tyrosine-protein kinase FLT3 (Homo sapiens), P36888 [D835Y]; conditions: at 1 µM
T6 sequence (whole entry): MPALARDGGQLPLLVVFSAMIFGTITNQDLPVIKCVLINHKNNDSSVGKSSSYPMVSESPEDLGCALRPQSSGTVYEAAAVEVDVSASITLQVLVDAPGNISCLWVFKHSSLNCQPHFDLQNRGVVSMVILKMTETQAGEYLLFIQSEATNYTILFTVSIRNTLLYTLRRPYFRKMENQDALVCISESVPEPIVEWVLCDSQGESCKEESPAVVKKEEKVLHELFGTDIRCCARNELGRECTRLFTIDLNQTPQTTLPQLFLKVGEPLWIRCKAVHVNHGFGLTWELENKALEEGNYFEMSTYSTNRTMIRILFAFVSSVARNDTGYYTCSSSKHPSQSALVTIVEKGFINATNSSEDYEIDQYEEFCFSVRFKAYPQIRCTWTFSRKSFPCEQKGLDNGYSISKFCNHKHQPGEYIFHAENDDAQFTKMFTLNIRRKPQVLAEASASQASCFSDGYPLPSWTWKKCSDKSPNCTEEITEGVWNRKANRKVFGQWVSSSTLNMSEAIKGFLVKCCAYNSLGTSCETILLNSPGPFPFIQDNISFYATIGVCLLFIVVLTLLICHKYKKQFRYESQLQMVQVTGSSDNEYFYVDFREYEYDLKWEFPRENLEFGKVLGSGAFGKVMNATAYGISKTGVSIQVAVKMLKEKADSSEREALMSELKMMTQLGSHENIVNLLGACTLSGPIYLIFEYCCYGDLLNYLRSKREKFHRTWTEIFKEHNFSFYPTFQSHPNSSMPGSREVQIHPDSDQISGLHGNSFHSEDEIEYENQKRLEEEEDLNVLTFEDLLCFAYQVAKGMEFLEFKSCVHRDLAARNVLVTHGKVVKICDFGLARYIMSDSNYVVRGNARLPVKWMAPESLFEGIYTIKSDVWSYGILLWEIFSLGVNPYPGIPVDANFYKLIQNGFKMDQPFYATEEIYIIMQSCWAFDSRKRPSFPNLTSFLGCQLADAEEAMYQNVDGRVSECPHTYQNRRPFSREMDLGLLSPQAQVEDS

[16] = biological target: Vascular endothelial growth factor receptor 3 (Homo sapiens) (UniProt P35916); conditions: at 0.1 µM
[17] = biological target: Vascular endothelial growth factor receptor 3 (Homo sapiens) (UniProt P35916); conditions: at 1 µM
[18] = biological target: Macrophage colony-stimulating factor 1 receptor (Homo sapiens) (UniProt P07333); conditions: at 0.1 µM
[19] = biological target: Macrophage colony-stimulating factor 1 receptor (Homo sapiens) (UniProt P07333); conditions: at 1 µM
[20] = biological target: Tyrosine-protein kinase Fyn (Homo sapiens) (UniProt P06241); conditions: at 0.1 µM
Tyrosine-protein kinase Fyn (Homo sapiens), sequence (P06241 2-537 limits assumed): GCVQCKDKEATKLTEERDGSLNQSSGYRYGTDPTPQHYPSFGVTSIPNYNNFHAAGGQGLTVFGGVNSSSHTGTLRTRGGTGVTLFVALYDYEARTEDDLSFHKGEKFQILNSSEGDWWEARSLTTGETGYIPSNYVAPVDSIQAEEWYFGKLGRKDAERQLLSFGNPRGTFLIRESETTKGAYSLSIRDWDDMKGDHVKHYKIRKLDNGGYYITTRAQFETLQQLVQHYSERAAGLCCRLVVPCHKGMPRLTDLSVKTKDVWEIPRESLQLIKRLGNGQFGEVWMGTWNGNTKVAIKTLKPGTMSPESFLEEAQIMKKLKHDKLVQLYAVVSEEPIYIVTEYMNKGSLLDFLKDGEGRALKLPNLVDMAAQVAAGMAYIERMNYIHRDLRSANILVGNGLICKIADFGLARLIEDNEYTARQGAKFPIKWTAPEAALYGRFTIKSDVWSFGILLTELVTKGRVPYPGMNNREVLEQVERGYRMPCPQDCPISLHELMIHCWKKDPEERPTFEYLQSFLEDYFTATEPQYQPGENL

Serine/threonine-protein kinase Nek6 (Homo sapiens), sequence (Q9HC98 whole entry): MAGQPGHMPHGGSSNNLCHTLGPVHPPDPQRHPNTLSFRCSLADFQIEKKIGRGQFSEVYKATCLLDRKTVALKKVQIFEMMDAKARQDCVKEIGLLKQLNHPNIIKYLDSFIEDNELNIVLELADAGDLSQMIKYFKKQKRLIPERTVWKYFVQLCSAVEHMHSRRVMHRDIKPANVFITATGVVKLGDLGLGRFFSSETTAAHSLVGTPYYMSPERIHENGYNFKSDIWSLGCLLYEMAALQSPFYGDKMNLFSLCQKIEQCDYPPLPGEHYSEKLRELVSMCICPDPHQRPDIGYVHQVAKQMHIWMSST
Serine/threonine-protein kinase Nek7 (Homo sapiens), sequence (Q8TDX7 whole entry, looked up): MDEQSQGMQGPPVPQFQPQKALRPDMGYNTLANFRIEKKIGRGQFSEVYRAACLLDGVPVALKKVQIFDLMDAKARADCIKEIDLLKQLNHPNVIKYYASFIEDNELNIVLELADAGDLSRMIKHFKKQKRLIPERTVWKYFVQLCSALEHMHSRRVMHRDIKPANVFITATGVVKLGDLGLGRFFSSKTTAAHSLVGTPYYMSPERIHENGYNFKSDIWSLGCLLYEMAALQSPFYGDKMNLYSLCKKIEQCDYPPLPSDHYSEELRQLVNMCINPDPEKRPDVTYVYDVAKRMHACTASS
Serine/threonine-protein kinase PLK1 (Homo sapiens), sequence (P53350 whole entry): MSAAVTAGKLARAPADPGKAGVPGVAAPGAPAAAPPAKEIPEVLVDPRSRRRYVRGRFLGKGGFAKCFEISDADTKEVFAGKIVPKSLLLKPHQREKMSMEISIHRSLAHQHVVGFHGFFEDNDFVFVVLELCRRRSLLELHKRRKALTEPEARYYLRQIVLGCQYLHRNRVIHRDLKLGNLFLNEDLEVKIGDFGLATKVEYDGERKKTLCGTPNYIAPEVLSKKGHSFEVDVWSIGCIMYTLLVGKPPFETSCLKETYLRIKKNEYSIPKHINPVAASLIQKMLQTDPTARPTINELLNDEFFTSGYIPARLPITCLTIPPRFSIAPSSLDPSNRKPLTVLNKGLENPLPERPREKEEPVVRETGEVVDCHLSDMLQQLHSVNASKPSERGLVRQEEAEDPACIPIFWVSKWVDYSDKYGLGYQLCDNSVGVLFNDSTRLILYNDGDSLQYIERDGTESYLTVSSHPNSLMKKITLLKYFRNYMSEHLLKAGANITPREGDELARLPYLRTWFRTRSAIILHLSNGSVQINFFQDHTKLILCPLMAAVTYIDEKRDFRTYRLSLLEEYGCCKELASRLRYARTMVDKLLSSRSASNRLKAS
Macrophage colony-stimulating factor 1 receptor (Homo sapiens), sequence (P07333 whole entry): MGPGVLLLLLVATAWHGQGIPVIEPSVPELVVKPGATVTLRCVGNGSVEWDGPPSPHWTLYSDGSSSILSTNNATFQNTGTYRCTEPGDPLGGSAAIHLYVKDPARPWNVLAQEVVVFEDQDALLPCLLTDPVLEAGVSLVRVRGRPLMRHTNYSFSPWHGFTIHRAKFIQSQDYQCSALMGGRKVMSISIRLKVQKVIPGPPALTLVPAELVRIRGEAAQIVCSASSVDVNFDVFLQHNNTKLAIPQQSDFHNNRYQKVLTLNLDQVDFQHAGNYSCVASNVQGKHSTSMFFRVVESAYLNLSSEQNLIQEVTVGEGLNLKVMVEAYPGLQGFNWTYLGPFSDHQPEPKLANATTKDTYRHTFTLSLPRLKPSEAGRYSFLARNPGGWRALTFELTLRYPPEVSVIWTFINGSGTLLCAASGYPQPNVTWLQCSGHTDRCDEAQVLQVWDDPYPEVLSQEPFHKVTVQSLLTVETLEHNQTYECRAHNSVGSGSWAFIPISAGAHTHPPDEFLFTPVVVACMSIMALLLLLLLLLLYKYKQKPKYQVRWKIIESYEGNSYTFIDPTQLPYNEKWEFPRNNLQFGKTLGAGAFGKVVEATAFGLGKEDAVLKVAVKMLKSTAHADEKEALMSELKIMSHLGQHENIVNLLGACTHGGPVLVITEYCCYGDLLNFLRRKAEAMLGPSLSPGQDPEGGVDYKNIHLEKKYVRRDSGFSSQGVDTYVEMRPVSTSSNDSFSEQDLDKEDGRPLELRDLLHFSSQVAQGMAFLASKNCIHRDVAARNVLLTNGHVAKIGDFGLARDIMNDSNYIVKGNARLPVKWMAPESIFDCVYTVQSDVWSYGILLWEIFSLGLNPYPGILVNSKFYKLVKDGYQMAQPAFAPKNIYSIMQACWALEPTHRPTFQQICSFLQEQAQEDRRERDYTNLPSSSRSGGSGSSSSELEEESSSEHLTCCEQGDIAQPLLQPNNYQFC
Vascular endothelial growth factor receptor 3 (Homo sapiens), sequence (P35916 whole entry): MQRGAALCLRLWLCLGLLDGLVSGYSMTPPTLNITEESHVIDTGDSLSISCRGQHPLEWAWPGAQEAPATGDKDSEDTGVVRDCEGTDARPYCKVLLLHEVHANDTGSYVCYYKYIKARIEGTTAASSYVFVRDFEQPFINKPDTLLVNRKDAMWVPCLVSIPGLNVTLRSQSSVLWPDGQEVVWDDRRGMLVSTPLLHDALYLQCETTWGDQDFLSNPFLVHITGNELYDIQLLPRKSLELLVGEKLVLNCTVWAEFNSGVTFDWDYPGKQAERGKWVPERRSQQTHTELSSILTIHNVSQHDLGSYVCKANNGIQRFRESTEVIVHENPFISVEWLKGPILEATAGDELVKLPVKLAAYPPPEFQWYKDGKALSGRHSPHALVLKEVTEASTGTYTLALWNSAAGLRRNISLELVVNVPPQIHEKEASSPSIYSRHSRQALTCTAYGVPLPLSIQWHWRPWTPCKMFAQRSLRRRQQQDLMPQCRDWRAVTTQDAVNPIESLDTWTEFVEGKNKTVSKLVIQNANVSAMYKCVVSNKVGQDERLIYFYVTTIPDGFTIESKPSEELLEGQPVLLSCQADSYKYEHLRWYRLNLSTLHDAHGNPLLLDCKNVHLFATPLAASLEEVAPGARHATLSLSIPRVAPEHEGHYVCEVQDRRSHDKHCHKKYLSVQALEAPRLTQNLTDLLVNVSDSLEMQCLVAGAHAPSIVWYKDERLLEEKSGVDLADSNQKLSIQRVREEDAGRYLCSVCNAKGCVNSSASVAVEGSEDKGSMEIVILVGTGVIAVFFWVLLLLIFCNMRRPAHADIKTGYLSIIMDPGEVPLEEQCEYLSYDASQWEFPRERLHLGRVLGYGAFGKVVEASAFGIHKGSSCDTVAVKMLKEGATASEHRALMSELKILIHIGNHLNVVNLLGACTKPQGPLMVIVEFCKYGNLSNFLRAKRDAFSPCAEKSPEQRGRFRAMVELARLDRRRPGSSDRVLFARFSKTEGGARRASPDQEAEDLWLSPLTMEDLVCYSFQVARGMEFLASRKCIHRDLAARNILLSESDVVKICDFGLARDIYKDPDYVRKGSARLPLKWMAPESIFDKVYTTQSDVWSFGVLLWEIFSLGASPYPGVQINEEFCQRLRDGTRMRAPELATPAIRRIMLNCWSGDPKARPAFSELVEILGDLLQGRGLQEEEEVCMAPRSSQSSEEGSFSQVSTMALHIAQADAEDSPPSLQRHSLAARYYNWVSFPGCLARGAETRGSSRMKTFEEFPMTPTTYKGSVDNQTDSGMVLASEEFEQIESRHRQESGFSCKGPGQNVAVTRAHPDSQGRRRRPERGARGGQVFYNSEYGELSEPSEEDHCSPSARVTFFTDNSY

Compound | inhibition [1] [%] | inhibition [2] [%] | inhibition [3] [%] | inhibition [4] [%] | inhibition [5] [%] | inhibition [6] [%] | inhibition [7] [%] | inhibition [8] [%] | inhibition [9] [%] | inhibition [10] [%] | inhibition [11] [%] | inhibition [12] [%] | inhibition [13] [%] | inhibition [14] [%] | inhibition [15] [%] | inhibition [16] [%] | inhibition [17] [%] | inhibition [18] [%] | inhibition [19] [%] | inhibition [20] [%]
COc1cccc(-c2c[nH]c3c(N/N=C/c4ccncc4)ncnc23)c1 | 16.8 | 1.94 | 10.6 | 2.57 | 2.88 | 3.57 | -1.66 | 2.88 | 3.62 | 4.67 | 5.28 | 2.36 | 1.97 | 7.43 | 62.7 | 4.35 | 29.5 | 21.6 | 68.6 | 14.4
COc1cccc(-n2ncc3c(N/N=C/c4ccc(F)cc4)ncnc32)c1 | 8.08 | 2.09 | 4.05 | 3.93 | 2.32 | 2.71 | 3.01 | 1.25 | 3.29 | 1.55 | 6.76 | 1.91 | 4.22 | 7.93 | 12.3 | 7.04 | 6.84 | 6.04 | 5.69 | 8.43
FC(F)(F)c1cccc(-c2nn3ncccc3c2-c2ccnc(Nc3ccc4c(c3)OCCO4)n2)c1 | 2.87 | 1.52 | 0.83 | 3.63 | 3.89 | 0.6 | -0.45 | 4.18 | 2.91 | 3.97 | 1.67 | 1.26 | 0.65 | 6.38 | 3.11 | 3.34 | 18.5 | 1.23 | 7.02 | 7.47
